MITF primary – human MITF inhibition, primary screen; AlphaScreen MITF homodimerization, bead proximity signal; inhibition, % at 2.6 µM; actives 0.91% (n = 650,000); in the data active = inhibition above about 50%;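 note: 0% = vehicle wells with protein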
Target sequence (O75030 whole entry, looked up): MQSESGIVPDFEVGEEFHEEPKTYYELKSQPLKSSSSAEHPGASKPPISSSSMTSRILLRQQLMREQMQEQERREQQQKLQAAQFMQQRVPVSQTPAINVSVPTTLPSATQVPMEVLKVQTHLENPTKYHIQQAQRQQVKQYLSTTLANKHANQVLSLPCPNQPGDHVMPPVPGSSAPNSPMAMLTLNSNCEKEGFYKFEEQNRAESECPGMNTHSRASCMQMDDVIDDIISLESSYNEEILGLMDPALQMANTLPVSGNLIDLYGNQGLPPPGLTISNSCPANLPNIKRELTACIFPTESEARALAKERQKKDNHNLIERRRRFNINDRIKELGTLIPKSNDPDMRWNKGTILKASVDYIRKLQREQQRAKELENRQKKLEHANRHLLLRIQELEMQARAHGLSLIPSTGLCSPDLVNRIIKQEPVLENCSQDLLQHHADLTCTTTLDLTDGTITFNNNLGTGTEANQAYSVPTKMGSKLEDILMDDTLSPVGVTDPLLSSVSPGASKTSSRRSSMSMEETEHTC
FBW7 act – activators of human E3 ligase FBW7; AID 1259310; normalized activity (activation), % at 26.1 µM; AlphaScreen FBW7–phospho-cyclin E peptide binding, activator screen; Q969H0; actives 0.13% (n = 650,000); in the data active = normalized activity above about 1.9%;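 note: purified mutant Fbw7 with reduced substrate affinity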
GPR151 ag – activators of human GPR151 | actives 1% (n = 650,000) | AID 1508602 | activation, % at 11.2 µM | Q8TDV0 | PathHunter beta-arrestin GPR151 cells, luminescence; in the data active = activation above about 4.9%;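 note: 0% = median of compound wells and 100% = cells with positive control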
TEAD-YAP block – TEAD-YAP interaction inhibition | inhibition, % at 9.12 µM | AID 1259422 | HEK-TIYL cells, TEAD-Gal4/YAP UAS-luciferase luminescence | actives 1.4% (n = 640,000); in the data active = inhibition above about 32%;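 note: 0% = median of test compound wells and 100% = reference inhibitor wells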
Numbers without * were called inactive; · = not tested or not shown; ! = not confirmed by another sample. Sampled rows, rich in hits. Any-hit rate of the full collection: about 3.4%.

SMILES	MITF primary	FBW7 act	GPR151 ag	TEAD-YAP block
OCCC1CCCCN1c1ccnc2c(-c3ccoc3)cnn12 (stereo unspecified)	-3.1	0.4	0.9	-9.4
OCCNc1nc(Nc2ccc(N3CCOCC3)cc2)nc2c1ncn2-c1ccsc1	1.9	-0.2	0.1	60.3*
COCCCNC(=O)/C(=C\c1cccc([N+](=O)[O-])c1)NC(=O)c1ccccc1	-0.4	-0.2	-1.2	4.9
CCOC(=O)c1[nH]c(C)c(C(=O)NCc2ccc(C)cc2)c1C	-5.2	0.0	1.2	-0.7
CCOc1cc(C(=O)Nc2sccc2C(N)=O)cc(OCC)c1OCC	2.2	0.1	1.3	36.4*
O=C(Nc1ccc(S(=O)(=O)Nc2nccs2)cc1)C(Cl)Cl	4.4	-0.1	1.1	3.0
NS(=O)(=O)c1ccc(NS(=O)(=O)c2ccc(O)c(C(=O)O)c2)cc1	1.6	-0.1	0.7	8.0
CC1(C)CC(=O)C=C(Nc2ccc(N)cc2)C1	-7.6	0.0	-0.6	-6.4
O=c1c2c(-c3ccccc3)csc2ncn1Cc1ccccc1	1.4	0.0	-0.6	10.3
O=C(Nc1nnc(SCc2ccccc2)s1)c1cccs1	10.0	0.1	0.9	-15.8
COc1cccc(/C=N/NC(=O)COc2cc(C)ccc2C(C)C)c1O	1.5	-0.2	-0.2	57.5*
CN1CCN(C(=O)c2ccc(-c3nc4ncnc(NCCc5ccc(O)cc5)c4[nH]3)cc2)CC1	8.5	0.0	0.6	8.8
CN1CCN(C(CNS(=O)(=O)c2cccc(F)c2)c2ccc3c(c2)CCN3C)CC1 (stereo unspecified)	59.5*	0.0	1.1	7.1
CCCCN(CC)S(=O)(=O)c1ccc(C(=O)Nc2ccc3sc(C)nc3c2)cc1	20.9	0.0	-0.1	52.6*
CCCCOc1ccc(C(=O)Nc2cc(C)ccn2)cc1	8.4	0.1	-7.0	51.7*
COc1ccccc1NC(=O)Nc1c(SC)nsc1SC	7.5	0.0	-0.7	37.2*
Cc1ccccc1NC(=O)CSc1nc2cc3c(cc2cc1C#N)OCCO3	7.5	0.0	0.2	57.6*
C/C(=N\Nc1cccc(C(F)(F)F)c1)C1CC1	39.9	3.4*	0.9	-8.0
Nc1nc(NCCOc2ccccc2)cc(-c2csc3ccccc23)n1	-0.2	0.1	0.7	41.9*
Cc1cccc2c1[nH]c1nc(N/N=C\c3c[nH]c4ccccc34)nnc12	-1.5	0.1	-0.8	43.7*
Cc1cccc(OCCCC(=O)NNC(=O)c2n[nH]c(=O)c3ccccc23)c1	-0.6	-0.1	1.6	-5.5
Cc1ccnc(NC(=O)c2ccc(N3CCCCS3(=O)=O)cc2)c1	0.8	-0.3	-8.5	88.1*
Cc1c(C(=O)N(CCO)C(C)C)sc2ncnc(NCc3cccc(F)c3)c12	0.5	-0.1	1.1	-12.1
Cc1cc(C(=O)COC(=O)c2ccccc2O)c(C)n1Cc1cccs1	-3.6	0.0	-0.4	88.8*
Cn1c(-c2ccc3c(c2)OCO3)cn2cc(-c3cccc([N+](=O)[O-])c3)nc12	6.9	0.1	-1.1	97.7*
SMILES	MITF primary	FBW7 act	GPR151 ag	TEAD-YAP block
COc1ccc(C(=O)Nc2nc3c(s2)CCCC3)c(OC)c1	4.2	-0.2	-10.0	94.8*
Cc1ccc(-c2cnn(-c3ccc(C(=O)O)cc3)c2)cc1	-1.5	-0.2	-11.3	42.4*
COc1ccc(-n2nc3nc[nH]c(=O)c3n2)cc1	5.6	-0.1	-5.2	45.6*
CCCCOc1ccc(-c2cc(C(=O)NN)c3ccccc3n2)cc1	0.1	0.2	-0.1	-2.0
Cc1cc(=S)cc(C)n1CCCn1ccnc1	-5.3	0.5	-0.1	-1.7
c1ccc(Nc2nc(Nc3ccccc3)c3ncn(-c4ccsc4)c3n2)cc1	10.9	0.3	1.1	7.1
COc1ccc(NC(=O)CN(C)S(=O)(=O)c2cccc3cnccc23)cc1OC	27.2	-0.1	0.3	42.1*
COc1cc(Nc2nc(-c3c(C)noc3C)nc3c2ncn3Cc2ccc(C(F)(F)F)cc2)cc(OC)c1OC	5.9	0.3	2.0	52.2*
CCN(CC)c1cc(-c2ccc(F)cc2)nc(-c2ccccn2)n1	58.3*	-0.1	1.4	52.9*
CCSc1nc2sccn2c(=O)c1C(=O)N(C)CC1OCCO1	7.3	0.0	0.8	-2.2
CCC(=O)NC(c1ccc2c(c1)OCO2)c1cc([N+](=O)[O-])c2cccnc2c1O (stereo unspecified)	62.9*	-0.8	-0.6	-13.7
OCC1CCCCN1c1nc(-c2cccs2)nc2ccccc12 (stereo unspecified)	-0.3	0.1	1.1	74.0*
CC(=O)c1c(C)[nH]c(C(=O)Nc2ccc(C)cn2)c1C	0.8	0.0	-1.1	53.0*
CN=C(Nc1ccc2c(c1)OCO2)SC1CC(=O)N(c2ccc(C(=O)O)cc2)C1=O (stereo unspecified)	0.5	-0.6	0.5	1.9
COC(=O)c1ccccc1NC(=O)c1cccc(Cl)c1	16.6	0.0	-0.3	-1.9
O=C(/C=C/Nc1ccccc1I)c1ccccn1	8.9	0.0	-4.9	80.3*
c1ccc(Nc2nccc(NCc3nc4ccccc4[nH]3)n2)nc1	6.8	-0.3	0.6	-20.0
CCCOC(=O)C1=C(C)N(C)C(=O)NC1c1ccccc1Cl (stereo unspecified)	-5.7	-0.1	0.9	-0.4
COC(=O)c1ccc(C(=O)OC)c(NC(=O)CCCC(=O)O)c1	-11.4	-0.1	-0.9	-0.3
O=C(NCc1cccnc1)/C(=C/c1ccc(-c2cccc(Cl)c2)o1)S(=O)(=O)c1ccccc1	6.3	-0.1	0.3	52.9*
O=C(CCc1ccccc1)Nc1ccc(S(=O)(=O)N2CCC(c3nc4ccccc4[nH]3)CC2)cc1	13.7	0.0	-0.2	32.0*
COc1cccc(C2CC(=O)N3C(=C2C#N)SCC3(O)c2ccc(F)cc2)c1 (stereo unspecified)	1.4	-0.1	0.5	-11.2
Oc1ccc(CCNc2nc(Nc3ncccn3)nc3c2ncn3-c2ccsc2)cc1	1.2	0.0	-1.2	56.0*
O=C(Nc1ccc(-c2cn[nH]c2)cc1)[C@@H]1Cc2ccccc2CN1	12.9	0.2	-0.4	-5.2
O=C(N/N=C\c1cccc([N+](=O)[O-])c1)c1ccc(O)cc1	-24.1	-0.1	-0.6	1.9
SMILES	MITF primary	FBW7 act	GPR151 ag	TEAD-YAP block
O=[N+]([O-])c1cccc(-c2csc(Nc3ccc4c(c3)OCO4)n2)c1	25.6	0.1	-1.2	-21.0
Cc1ccc(C2CC(=O)n3c(nc4ccccc43)N2)cc1 (stereo unspecified)	11.9	-0.1	1.0	-7.1
CSc1nc(N)c2c(n1)NC1=C(C(=O)CC(C)(C)C1)C2c1cccs1 (stereo unspecified)	9.1	0.0	0.1	48.7*
c1ccc(N2CCN(Cc3cccc4ccccc34)CC2)nc1	2.4	-0.3	0.8	-1.8
CN1C(=O)C(=Cc2ccccc2OCC(=O)O)C(=O)N(C)C1=S	72.1*	-0.3	1.3	5.9
O=C(NC[C@H]1CCCN(C(=O)c2ccccn2)C1)c1ccco1	-8.6	-0.1	-0.9	1.2
CCOc1cc(C(Nc2cc(C)ccn2)c2ccc3cccnc3c2O)ccc1O (stereo unspecified)	68.7*	-0.5	-0.6	1.6
CCOC(=O)c1[nH]c(C)c(C(=O)Nc2ccc(F)cc2C)c1C	8.1	0.0	-0.1	46.8*

Compound activity (PubChem)
